Experimental data taken from PubChem BioAssay (NCI).
This is part of a sample that, as a whole, favours compounds with a hit. Of some 83,000 tested, about 20% had one in any assay.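 Single-concentration screen, 48 h exposure, 96-well plates. Endpoint: percent growth. Below 10 = active.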 Calls of active or inactive are those of the source.

system: HOP-62 NSCLC; assay: NCI-60 one-dose screen, 48 h (100 = growth as untreated, 0 = no growth, -100 = all killed); details: 10 µM unless noted
Experimental: Growth inhibition of the HOP-62 human Non-Small Cell Lung tumor cell line is measured as a screen for anti-cancer activity. Cells are grown in 96 well plates and exposed to the test compound for 48 hours. Compounds are tested at a single concentration, which is 10^-5 M for most compounds. The reported endpoint is percent growth (GI% or GIPRCNT), where numbers from 0 - 100% represent growth inhibition, and numbers from -100% - 0 represent cell death. For example, a value of 40 represents 60% growth inhibition. A value of 0 means no net growth occurred over the course of the experiment. A value of -40 indicates 40% of cells at the beginning of the experiment died by the end of the experiment. A value of -100 means all cells are dead at the end of the experiment.
NCI-60 Human Tumor Cell Lines Screen was performed using the standard one-dose NCI protocol, which is described in more detail at https://dtp.cancer.gov/discovery_development/nci-60/default.htm.
Compounds with GIPRCNT values below 10 were considered active. Activity score was based on GIPRCNT using the following formula: […]
Score is 0 for GIPRCNT values of 100 or above, 50 for GIPRCNT values of 0, and 100 for GIPRCNT values of -100.

Structure (SMILES)	growth
Oc1c(CNCCNCc2cc(Cl)cc(Cc3ccccc3)c2O)cc(Cl)cc1Cc1ccccc1	19.4% (inactive)
CCN(CC)CCCC(C)Nc1c2ccc(C)cc2nc2ccc(OC)cc12 (stereo not given)	45% (inactive)
Clc1ccc(/C=N/Nc2nc3ccccc3s2)c(Cl)c1	87.9% (inactive)
Nc1cc(C(=O)O)[nH]c(=S)n1	106% (inactive)
Cc1nn(-c2ccccc2)c(N2CCOCC2)c1-c1nc2ccc([N+](=O)[O-])cc2[nH]1	128% (inactive)
CC1(C(=O)O)CCC(N)(C(=O)O)C1(C)C (stereo not given)	99.5% (inactive)
O=C(CCNCc1ccccc1)c1ccccc1	104% (inactive)
CCN(CC)CCS(=O)(=O)CCNc1ccnc2cc(Cl)ccc12	22.5% (inactive)
CCOC(=O)c1cc(C(=O)c2ccc(OC)c(OC)c2)n2ccc(-c3ccccn3)cc12	53.1% (inactive)
CCN=C1C=CC(=C(c2ccc(N(CC)CC)cc2)c2ccc(N(CC)CC)cc2)c2ccccc21	-71.8% (active)
Cc1ccc(-c2cc(-c3ccc(C)cc3)nc(N3CCN(CCNc4ccnc5cc(Cl)ccc45)CC3)n2)cc1	41.6% (inactive)
ClC1=C(Cl)C(Cl)=C(Cl)C1=Cc1ccccc1	-32.7% (active)
C=C(C)[C@@H]1CC[C@]2(C(=O)O)CC[C@]3(C)[C@H](CC[C@@H]4[C@@]5(C)C/C(=C/c6ccco6)C(=O)C(C)(C)[C@@H]5CC[C@]43C)[C@@H]12	-85.2% [100 µM] (active)
Cc1cnc([C@]23CC[C@@H](C)[C@H](C)[C@H]2C2=CC[C@@H]4[C@@]5(C)Cc6c([nH]c7ccccc67)C(C)(C)[C@@H]5CC[C@@]4(C)[C@]2(C)CC3)o1	43.8% [100 µM] (inactive)
CC1(C)C(=NO)C(C)(C)C1=NO	117% (inactive)
O=c1[nH]c2cc(Cl)c(Cl)cc2n2cc3ncccc3c12	80.6% (inactive)
CCOC(=O)n1cc(C2=C(c3ccc(OC)c(OC)c3)COC2=O)c2ccccc21	26.1% (inactive)
CCOC(=O)c1nn(C2CCCCO2)c2ccc(NC(=O)CN3CCOCC3)cc12 (stereo not given)	100% (inactive)
COc1ccc(C2=C(c3cn(C)c4ccccc34)C(=O)OC2)cc1OC	31.5% (inactive)
COc1cc2c(O)n(CCCN3CCOCC3)c3c4cnc5cccc(c(=O)c3c2cc1OC)c54	14.5% (inactive)

Structure (SMILES)	growth
CCN1c2ccccc2C(Cl)(c2ccc(N(C)C)cc2)c2ccccc21	73.6% (inactive)
Brc1ccc(-c2nnc3c4[nH]ccc4ncn23)cc1	92.6% (inactive)
C#CC(OC(=O)N(C)C)(c1ccccc1)c1ccc(F)cc1 (stereo not given)	116% (inactive)
O=[N+]([O-])c1cc([N+](=O)[O-])c(NN=C(c2ccc(O)cc2)c2ccc(O)cc2)cc1Cl	-91.2% (active)
O=C1COCCN1c1ccc(Nc2nc(Cl)nc(N3CCOCC3)n2)cc1	97.9% (inactive)
CC(C)(C)c1cc(C(=O)Nc2cc3ccccc3cc2C(=O)NCCN)cc(C(C)(C)C)c1	-80.8% (active)
C=C(C)[C@@H]1CC[C@]2(COCCC#N)CC[C@]3(C)[C@H](CC[C@@H]4[C@@](C)(CCCNCCC#N)[C@H](C(=C)C)CC[C@]43C)[C@@H]12	77.8% [100 µM] (inactive)
COC(=O)[C@]12CCC(C)(C)C[C@H]1C1=CC[C@@H]3[C@@]4(C)C/C(=C/c5cccnc5)C(=O)C(C)(C)[C@@H]4CC[C@@]3(C)[C@]1(C)CC2	-19.3% [100 µM] (active)
CC[C@@](C)(NC(=O)[C@H](C)NC(=O)CCNC(=O)C(C)(C)NC(=O)[C@H](C)NC(=O)[C@@H]1CCCN1C(=O)[C@@](C)(CC)NC(=O)[C@H](Cc1ccccc1)NC(=O)C1CCCN1C(=O)C(C)(C)NC(=O)C1CCCN1C(=O)C(C)(C)NC(C)=O)C(=O)NCCC(=O)N[C@@H](CC(C)C)C(=O)NC(C)(C)C(=O)NCCC(=O)N[C@@H](CC(C)C)C(=O)NC(C)(C)C(=O)NC(C)(C)C(=O)N[C@@H](CC(C)C)C(=O)NCCC(=O)NCO (stereo not given in full)	-92% (active)
CC(C)[C@H]1COC(=O)N1[C@@H]1C(=O)N([C@@H](CCC(=O)N2CCN(C3CCCC3)CC2)C(=O)N[C@@H]2CCCc3ccccc32)[C@@H]1/C=C/c1cccc(Cl)c1	79% (inactive)
C#C[C@]1(O)CC[C@H]2[C@@H]3CC=C4c5nc(Nc6ccccc6[N+](=O)[O-])sc5CC[C@]4(C)[C@H]3CC[C@@]21C	69.2% (inactive)
CCN(CC)CCSC(=O)C(O)(c1ccccc1)C1CCCC1 (stereo not given)	111% (inactive)
O=C(N[C@@H]1CCCc2ccccc21)[C@H](CCC(=O)N1CCN(C2CCCCC2)CC1)N1C(=O)[C@@H](N2C(=O)OC[C@@H]2c2ccccc2)[C@H]1/C=C/c1ccccc1	61.3% (inactive)
O=C(O)CSCc1nnc2n(Cc3ccccc3)c(=O)c3c4c(sc3n12)CCCC4	139% (inactive)
CCN(CC)CCCC(C)Nc1ccnc2cc(Cl)c(SCc3ccccc3)cc12 (stereo not given)	-72.2% (active)
Cc1nc(-c2ccccc2)sc1CC#N	102% (inactive)
C#CCNC(=O)CC[C@@H](C)[C@H]1CC[C@H]2[C@@H]3CC[C@@H]4CC(=O)CC[C@]4(C)[C@H]3CC[C@]12C	-56.3% [100 µM] (active)
COc1ccc(C2CC(c3ccc4ccccc4c3)=NN2c2nc(O)c(C3=c4cc(OC)ccc4=NC3=O)s2)cc1 (stereo not given)	-60.7% (active)
COC(=O)c1cc2c(=O)[nH]cc3c2c(n1)CCC3	97.4% (inactive)
O=C(Nc1cccc(F)c1)c1cc(=O)[nH]c2cc(Br)ccc12	50.9% (inactive)
